What all share (experiment): DAPPL (digital affinity profiling via proximity ligation, sequencing); 10 mM Tris-HCl pH 7.5, 50 mM NaCl, 1 mM DTT, 4% glycerol, room temperature, 30 min; GST-TFs on glutathione beads, 16-mer random dsDNA library, 0.1% formaldehyde crosslink after washing; high values mean tight binding
Common to all, as to conditions: protein: recombinant; tags: N-terminal GST; dsDNA, one strand shown

For experiment [1], the target named is T1, ERF (Homo sapiens, UniProt P50548 1-548).
T1 sequence: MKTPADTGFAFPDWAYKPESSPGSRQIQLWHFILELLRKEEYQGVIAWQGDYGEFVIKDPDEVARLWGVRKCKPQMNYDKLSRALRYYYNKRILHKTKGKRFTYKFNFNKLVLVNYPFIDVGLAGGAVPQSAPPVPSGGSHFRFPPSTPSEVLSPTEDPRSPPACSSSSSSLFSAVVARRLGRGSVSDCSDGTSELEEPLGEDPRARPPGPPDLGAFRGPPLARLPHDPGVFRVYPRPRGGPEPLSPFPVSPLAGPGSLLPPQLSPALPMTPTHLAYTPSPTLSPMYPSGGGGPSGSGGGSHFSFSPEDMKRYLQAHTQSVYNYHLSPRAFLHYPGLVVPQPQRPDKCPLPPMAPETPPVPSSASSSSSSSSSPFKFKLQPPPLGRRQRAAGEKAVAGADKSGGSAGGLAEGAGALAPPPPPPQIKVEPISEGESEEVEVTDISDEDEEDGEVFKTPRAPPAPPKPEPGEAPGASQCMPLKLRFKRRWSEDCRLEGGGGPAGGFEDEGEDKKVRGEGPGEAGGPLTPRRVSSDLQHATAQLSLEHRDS
In outline: (§1)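 Sequencing on an Illumina NextSeq500 followed washing, crosslinking with 0.1% formaldehyde, proximity ligation (BsaI/T4 ligase, 1 h, 37 °C) and PCR amplification of pools that had been incubated for 30 min at room temperature with 200 nmole of a random double-stranded 16-mer DNA library in Tris/NaCl/DTT/glycerol buffer. Each pool held DNA-barcoded human transcription factors, expressed in yeast as GST fusions and captured on glutathione beads, plus a tag-only sample. Binding signal is a hexamer's read frequency for a factor divided by its frequency in the tag-only sample.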

Experiment [2] concerns the target T2, ETV3L (Homo sapiens, UniProt Q6ZN32 1-361).
T2 sequence: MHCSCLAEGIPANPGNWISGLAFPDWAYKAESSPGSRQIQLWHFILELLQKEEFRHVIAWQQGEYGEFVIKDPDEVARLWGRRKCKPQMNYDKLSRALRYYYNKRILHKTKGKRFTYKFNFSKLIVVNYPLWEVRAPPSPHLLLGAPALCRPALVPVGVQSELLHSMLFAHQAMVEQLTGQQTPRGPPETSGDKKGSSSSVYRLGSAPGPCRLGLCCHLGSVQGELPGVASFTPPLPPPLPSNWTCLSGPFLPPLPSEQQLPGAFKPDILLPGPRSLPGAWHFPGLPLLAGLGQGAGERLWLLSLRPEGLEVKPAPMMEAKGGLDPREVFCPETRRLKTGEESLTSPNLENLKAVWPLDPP
In outline:
as §1

Experiment [3] addresses T3, ETS2 (Homo sapiens, UniProt P15036 1-469).
T3 sequence: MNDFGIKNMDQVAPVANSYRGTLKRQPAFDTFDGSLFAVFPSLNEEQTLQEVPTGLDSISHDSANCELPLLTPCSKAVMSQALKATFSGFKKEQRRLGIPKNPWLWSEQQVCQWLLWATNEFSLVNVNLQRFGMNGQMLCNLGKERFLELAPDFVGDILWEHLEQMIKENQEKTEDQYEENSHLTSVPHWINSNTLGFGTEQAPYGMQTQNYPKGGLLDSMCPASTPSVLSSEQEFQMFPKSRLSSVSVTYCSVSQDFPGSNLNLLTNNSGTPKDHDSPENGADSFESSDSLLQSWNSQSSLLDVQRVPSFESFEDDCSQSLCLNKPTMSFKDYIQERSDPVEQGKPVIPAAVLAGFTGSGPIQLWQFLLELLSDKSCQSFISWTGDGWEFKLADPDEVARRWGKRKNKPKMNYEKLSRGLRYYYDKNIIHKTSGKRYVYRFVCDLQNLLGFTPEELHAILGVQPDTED
In outline:
as §1

Experiment [4] concerns the target T4, SPDEF (Homo sapiens, UniProt O95238 1-335).
T4 sequence: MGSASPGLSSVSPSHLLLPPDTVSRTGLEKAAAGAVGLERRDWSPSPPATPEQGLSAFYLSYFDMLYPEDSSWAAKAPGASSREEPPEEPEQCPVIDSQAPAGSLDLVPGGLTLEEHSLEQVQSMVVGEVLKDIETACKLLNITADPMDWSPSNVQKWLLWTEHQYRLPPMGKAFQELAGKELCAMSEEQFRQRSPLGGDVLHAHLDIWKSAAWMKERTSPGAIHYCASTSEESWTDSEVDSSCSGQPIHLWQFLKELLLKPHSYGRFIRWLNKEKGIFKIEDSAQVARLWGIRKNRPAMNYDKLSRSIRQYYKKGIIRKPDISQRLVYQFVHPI
Summed up: as §1

In experiment [5] the target is T5, ETV7 (Homo sapiens, UniProt Q9Y603 1-341).
T5 sequence: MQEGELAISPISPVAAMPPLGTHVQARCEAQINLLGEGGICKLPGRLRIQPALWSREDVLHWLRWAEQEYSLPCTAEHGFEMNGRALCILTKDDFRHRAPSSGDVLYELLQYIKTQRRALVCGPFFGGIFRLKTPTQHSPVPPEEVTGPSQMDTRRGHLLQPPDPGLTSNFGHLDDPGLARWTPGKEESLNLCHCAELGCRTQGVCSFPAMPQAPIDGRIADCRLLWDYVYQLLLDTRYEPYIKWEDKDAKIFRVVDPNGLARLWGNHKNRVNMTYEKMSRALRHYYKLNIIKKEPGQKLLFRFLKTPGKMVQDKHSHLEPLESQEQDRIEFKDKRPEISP
Summed up:
as §1

The target of experiment [6] is T6, ELF5 (Homo sapiens, UniProt Q9UKW6-2 1-255).
T6 sequence: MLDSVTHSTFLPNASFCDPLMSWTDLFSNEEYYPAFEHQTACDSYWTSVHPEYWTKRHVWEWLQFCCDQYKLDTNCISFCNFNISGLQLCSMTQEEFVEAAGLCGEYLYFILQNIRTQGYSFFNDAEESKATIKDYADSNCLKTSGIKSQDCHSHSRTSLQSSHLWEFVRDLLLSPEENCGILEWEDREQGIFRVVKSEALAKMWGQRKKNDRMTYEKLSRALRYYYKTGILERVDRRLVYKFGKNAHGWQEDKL
Summed up: as §1

Experiment [7] addresses T7, ETV3 (Homo sapiens, UniProt P41162-2 1-143).
T7 sequence: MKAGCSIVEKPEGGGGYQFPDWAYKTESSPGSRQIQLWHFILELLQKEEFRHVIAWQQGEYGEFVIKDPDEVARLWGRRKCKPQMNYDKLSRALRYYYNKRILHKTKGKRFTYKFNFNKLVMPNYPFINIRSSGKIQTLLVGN
Summed up:
as §1

Experiment [8] addresses ETV6 (Homo sapiens, UniProt P41212 1-452). Summed up: as §1

For 7 sequences, binding signal results are on record in paper PMC7862700, “An all-to-all approach to the identification of sequence-specific readers for epigenetic DNA modifications on cytosine”.

Chain of ETV6 (P41212 whole entry): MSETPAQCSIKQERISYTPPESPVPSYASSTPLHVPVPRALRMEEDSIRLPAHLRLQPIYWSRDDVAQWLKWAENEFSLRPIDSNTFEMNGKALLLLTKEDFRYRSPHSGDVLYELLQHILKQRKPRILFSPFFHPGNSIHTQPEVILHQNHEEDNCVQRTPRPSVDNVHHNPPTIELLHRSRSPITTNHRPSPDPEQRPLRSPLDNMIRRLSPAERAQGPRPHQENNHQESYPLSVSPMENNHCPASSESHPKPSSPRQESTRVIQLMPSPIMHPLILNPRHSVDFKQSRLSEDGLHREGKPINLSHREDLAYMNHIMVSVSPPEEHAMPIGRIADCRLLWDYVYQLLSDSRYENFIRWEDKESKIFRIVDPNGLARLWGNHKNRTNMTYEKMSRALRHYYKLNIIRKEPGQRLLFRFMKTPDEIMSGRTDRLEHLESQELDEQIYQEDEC

As for GATGCA, the binding signal in experiment [1] is 1.2 fold enrichment (6-mer frequency, TF over GST control); in experiment [2], 1.14 fold enrichment (6-mer frequency, TF over GST control); in experiment [3], 1.16 fold enrichment (6-mer frequency, TF over GST control); in experiment [4], 1.47 fold enrichment (6-mer frequency, TF over GST control); in experiment [5], 1.04 fold enrichment (6-mer frequency, TF over GST control); in experiment [6] it was 1.1 fold enrichment (6-mer frequency, TF over GST control). For the same sequence, the binding signal in experiment [7] was 1.16 fold enrichment (6-mer frequency, TF over GST control); in experiment [8], 1.02 fold enrichment (6-mer frequency, TF over GST control).
Turning to ATTCTT, the binding signal is 1.3 fold enrichment (6-mer frequency, TF over GST control) in experiment [1]; 1.46 fold enrichment (6-mer frequency, TF over GST control) in experiment [2]; 1.41 fold enrichment (6-mer frequency, TF over GST control) in experiment [3]; 1.34 fold enrichment (6-mer frequency, TF over GST control) in experiment [4]; 1.54 fold enrichment (6-mer frequency, TF over GST control) in experiment [5]; 1.4 fold enrichment (6-mer frequency, TF over GST control) in experiment [6]. For the same sequence, the binding signal in experiment [7] was 1.48 fold enrichment (6-mer frequency, TF over GST control); in experiment [8], 1.46 fold enrichment (6-mer frequency, TF over GST control).
With GGATGC, the binding signal is 1.13 fold enrichment (6-mer frequency, TF over GST control) in experiment [1]; 1.19 fold enrichment (6-mer frequency, TF over GST control) in experiment [2]; 1.2 fold enrichment (6-mer frequency, TF over GST control) in experiment [3]; 1.91 fold enrichment (6-mer frequency, TF over GST control) in experiment [4]; 1.22 fold enrichment (6-mer frequency, TF over GST control) in experiment [5]; 1.25 fold enrichment (6-mer frequency, TF over GST control) in experiment [6]. Moreover, the binding signal in experiment [7] is 1.3 fold enrichment (6-mer frequency, TF over GST control); in experiment [8], 1.15 fold enrichment (6-mer frequency, TF over GST control).
Turning to ATGTGC, the binding signal is 1.15 fold enrichment (6-mer frequency, TF over GST control) in experiment [1]; 1.11 fold enrichment (6-mer frequency, TF over GST control) in experiment [2]; 1.1 fold enrichment (6-mer frequency, TF over GST control) in experiment [3]; 1.23 fold enrichment (6-mer frequency, TF over GST control) in experiment [4]; 1.03 fold enrichment (6-mer frequency, TF over GST control) in experiment [5]; 1.09 fold enrichment (6-mer frequency, TF over GST control) in experiment [6]. Also, the binding signal is 1.15 fold enrichment (6-mer frequency, TF over GST control) in experiment [7] and 1.1 fold enrichment (6-mer frequency, TF over GST control) in experiment [8].
For TGTCAC, the binding signal in experiment [1] was 1.13 fold enrichment (6-mer frequency, TF over GST control); in experiment [2], 1.21 fold enrichment (6-mer frequency, TF over GST control); in experiment [3] it was 1.26 fold enrichment (6-mer frequency, TF over GST control); in experiment [4], 1.09 fold enrichment (6-mer frequency, TF over GST control); in experiment [5] it was 1.29 fold enrichment (6-mer frequency, TF over GST control); in experiment [6] it was 1.11 fold enrichment (6-mer frequency, TF over GST control). For the same sequence, the binding signal was 1.08 fold enrichment (6-mer frequency, TF over GST control) in experiment [7] and 1.1 fold enrichment (6-mer frequency, TF over GST control) in experiment [8].
For the sequence AAGCTT, the binding signal in experiment [1] is 1.29 fold enrichment (6-mer frequency, TF over GST control); in experiment [2], 1.31 fold enrichment (6-mer frequency, TF over GST control); in experiment [3] it was 1.19 fold enrichment (6-mer frequency, TF over GST control); in experiment [4], 1.14 fold enrichment (6-mer frequency, TF over GST control); in experiment [5] it was 1.38 fold enrichment (6-mer frequency, TF over GST control); in experiment [6], 1.31 fold enrichment (6-mer frequency, TF over GST control). Also, the binding signal in experiment [7] is 1.2 fold enrichment (6-mer frequency, TF over GST control); in experiment [8], 1.3 fold enrichment (6-mer frequency, TF over GST control).
CTCGCG: the binding signal in experiment [1] was 1.41 fold enrichment (6-mer frequency, TF over GST control); in experiment [2], 1.44 fold enrichment (6-mer frequency, TF over GST control); in experiment [3], 1.47 fold enrichment (6-mer frequency, TF over GST control); in experiment [4], 1.4 fold enrichment (6-mer frequency, TF over GST control); in experiment [5] it was 1.38 fold enrichment (6-mer frequency, TF over GST control); in experiment [6], 1.42 fold enrichment (6-mer frequency, TF over GST control). For the same sequence, the binding signal in experiment [7] is 1.42 fold enrichment (6-mer frequency, TF over GST control); in experiment [8], 1.36 fold enrichment (6-mer frequency, TF over GST control).
